# Measurements reported in PubChem BioAssay (NCI).
# The panel holds about 79,000 compounds, 15% with a hit somewhere; the sample as a whole holds those more often. A number with no mark means an inactive call. The source made the active and inactive calls. Cut-off read from the data, not from the text of the source: active = growth inhibition above about 70%; inactive = the rest.
# Assays:
# [1] = NCI Yeast Anticancer Drug Screen. Data for the rad52 strain (AID 147);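 note: 0% = growth of vehicle-treated control cultures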; conditions: S. cerevisiae rad52 mutant growth inhibition, stronger effect = higher value
# In short: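 DNA repair-defective yeast; compound exposure; growth scored against vehicle controls.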
# [2] = NCI Yeast Anticancer Drug Screen. Data for the wt1 strain (AID 149);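 note: 0% = growth of vehicle-treated wt1 cultures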; conditions: S. cerevisiae wt1 strain (SPY 50644) growth inhibition, stronger effect = higher value
# In short: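 Vehicle-normalised growth inhibition; strain wt1; compound exposure.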
# [3] = NCI Yeast Anticancer Drug Screen. Data for the rad50EPP+ strain (AID 151);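 note: 0% = growth of vehicle-treated control cultures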; conditions: S. cerevisiae rad50 mutant strain, stronger effect = higher value
# In short: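 rad50EPP+ yeast treated with test compounds. Readout: growth vs vehicle control.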
# [4] = NCI Yeast Anticancer Drug Screen. Data for the rad50 strain (AID 155);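 note: 0% = growth of vehicle-only cultures of the same strain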; conditions: S. cerevisiae rad50 strain growth inhibition, stronger effect = higher value
# In short: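 A DNA repair-deficient yeast mutant serves as the test organism; compound-induced growth inhibition is calculated against vehicle-treated cells.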
# [5] = NCI Yeast Anticancer Drug Screen. Data for the mec2-1 strain (AID 157); conditions: S. cerevisiae mec2-1 strain, stronger effect = higher value
# In short: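 Growth inhibition is read against vehicle-treated controls after compound exposure of the mec2-1 yeast strain, which is defective in DNA damage repair or cell cycle control.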
# [6] = NCI Yeast Anticancer Drug Screen. Data for the rad14 strain (AID 159);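 note: 0% = growth of vehicle-treated control cultures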; conditions: S. cerevisiae rad14 strain growth inhibition, stronger effect = higher value
# In short: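 Vehicle-treated cultures served as the baseline for growth inhibition of a DNA repair-mutant yeast strain exposed to each compound.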
# [7] = NCI Yeast Anticancer Drug Screen. Data for the sgs1 mgt1 strain (AID 161);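 note: 0% = growth of cultures given vehicle only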; conditions: S. cerevisiae sgs1 mgt1 strain, stronger effect = higher value
# In short: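 Compounds are added to genetically altered yeast, and growth is compared with cultures given vehicle alone to give percent inhibition.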
# [8] = NCI Yeast Anticancer Drug Screen. Data for the CLN2oe strain (AID 163);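 note: 0% = growth of vehicle-only control cultures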; conditions: S. cerevisiae CLN2oe strain, stronger effect = higher value
# In short: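 Compound-treated yeast; growth vs vehicle ctrl = % inhibition. Genetically altered strain (cell-cycle control).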
# [9] = NCI Yeast Anticancer Drug Screen. Data for the cln2 rad14 strain (AID 165);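 note: 0% = growth equal to vehicle treated cultures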; conditions: S. cerevisiae cln2 rad14 strain, stronger effect = higher value
# In short: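 Growth inhibition, relative to vehicle-treated controls, is the read-out. The test organism is a yeast strain with defined genetic alterations, cln2 rad14.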
# [10] = NCI Yeast Anticancer Drug Screen. Data for the bub3 strain (AID 167); conditions: S. cerevisiae bub3 mutant strain, stronger effect = higher value
# In short: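 Inhibition values come from growth of compound-treated mutant yeast normalised to vehicle-treated controls.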
# [11] = NCI Yeast Anticancer Drug Screen. Data for the wt2 strain (AID 169);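 note: 0% = growth of vehicle-treated yeast cultures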; conditions: S. cerevisiae wt2 strain growth inhibition, stronger effect = higher value
# In short: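 Compound exposure of yeast; growth compared with vehicle controls; inhibition reported.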
# [12] = NCI Yeast Anticancer Drug Screen. Data for the mlh1 strain (AID 171);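 note: 0% = growth of vehicle-treated control cultures of the same strain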; conditions: S. cerevisiae mlh1 strain growth inhibition, stronger effect = higher value
# In short: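 Compounds are applied to a genetically altered yeast strain, and its growth is compared with that of vehicle-treated cultures to give percent inhibition.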
# [13] = NCI Yeast Anticancer Drug Screen. Data for the sgs1 strain (AID 173);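 note: 0% = growth of vehicle-only control cultures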; conditions: S. cerevisiae sgs1 mutant, stronger effect = higher value
# In short: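 Compounds applied to genetically altered yeast; growth compared with vehicle-treated cultures to give % inhibition.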
# [14] = NCI Yeast Anticancer Drug Screen. Data for the mlh1 rad18 strain (AID 175); conditions: S. cerevisiae mlh1 rad18 strain growth inhibition, stronger effect = higher value
# In short: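 Cells of a genetically altered yeast strain, deficient in DNA damage repair, were treated with compound. Their growth was then compared with that of vehicle-treated cultures to give inhibition.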
# [15] = NCI Yeast Anticancer Drug Screen. Data for the rad18 strain (AID 177); conditions: S. cerevisiae rad18 mutant growth inhibition, stronger effect = higher value
# In short: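 Compounds are applied to a repair-deficient yeast strain, and growth is compared with that of vehicle-treated cultures to give percent inhibition.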
# [16] = at 5.0 µM (retest, dose inferred, filed as 0.5)
# [17] = at 50.0 µM (retest, dose inferred, filed as 5.0)
smiles,measurement,setting,value
O=C1OC2C(O)COC2(OCc2c[nH]c3ccccc23)C1O (stereo not drawn) (tested in a mixture with another compound),growth inhibition,[1]; at 1.2 µM,-2%
same,growth inhibition,[1]; at 3.7 µM,-1%
same,growth inhibition,[1]; at 11.0 µM,1%
same,growth inhibition,[1]; at 33.0 µM,24%
same,growth inhibition,[1]; at 100.0 µM,84% (active)
same,growth inhibition,[2]; at 1.2 µM,-1%
same,growth inhibition,[2]; at 3.7 µM,-1%
same,growth inhibition,[2]; at 11.0 µM,0%
same,growth inhibition,[2]; at 33.0 µM,12%
same,growth inhibition,[2]; at 100.0 µM,88% (active)
same,growth inhibition,[3]; at 1.2 µM,-5%
same,growth inhibition,[3]; at 3.7 µM,3%
same,growth inhibition,[3]; at 11.0 µM,7%
same,growth inhibition,[3]; at 33.0 µM,14%
same,growth inhibition,[3]; at 100.0 µM,15%
same,growth inhibition,[4]; at 1.2 µM,2%
same,growth inhibition,[4]; at 3.7 µM,5%
same,growth inhibition,[4]; [16],1%
same,growth inhibition,[4]; at 11.0 µM,19%
same,growth inhibition,[4]; at 33.0 µM,26%
same,growth inhibition,[4]; [17],15%
same,growth inhibition,[4]; at 50.0 µM,66.4%
same,growth inhibition,[4]; at 100.0 µM,95% (active)
same,growth inhibition,[5]; at 1.2 µM,0%
same,growth inhibition,[5]; at 3.7 µM,1%
same,growth inhibition,[5]; [16],-3%
same,growth inhibition,[5]; at 11.0 µM,1%
same,growth inhibition,[5]; at 33.0 µM,12%
same,growth inhibition,[5]; [17],22%
same,growth inhibition,[5]; at 50.0 µM,49.1%
same,growth inhibition,[5]; at 100.0 µM,91% (active)
same,growth inhibition,[6]; at 1.2 µM,-2%
same,growth inhibition,[6]; at 3.7 µM,2%
same,growth inhibition,[6]; at 11.0 µM,4%
same,growth inhibition,[6]; at 33.0 µM,30%
same,growth inhibition,[6]; at 100.0 µM,95% (active)
same,growth inhibition,[7]; [16],-3%
same,growth inhibition,[7]; [17],48%
same,growth inhibition,[7]; at 50.0 µM,66.5%
same,growth inhibition,[8]; at 1.2 µM,1%
same,growth inhibition,[8]; at 3.7 µM,1%
same,growth inhibition,[8]; at 11.0 µM,0%
same,growth inhibition,[8]; at 33.0 µM,9%
same,growth inhibition,[8]; at 100.0 µM,54%
same,growth inhibition,[9]; [16],-2%
same,growth inhibition,[9]; [17],36%
same,growth inhibition,[9]; at 50.0 µM,42.4%
same,growth inhibition,[10]; at 1.2 µM,0%
same,growth inhibition,[10]; at 3.7 µM,3%
same,growth inhibition,[10]; [16],-1%
same,growth inhibition,[10]; at 11.0 µM,3%
same,growth inhibition,[10]; at 33.0 µM,22%
same,growth inhibition,[10]; [17],46%
same,growth inhibition,[10]; at 50.0 µM,6.5%
same,growth inhibition,[10]; at 100.0 µM,92% (active)
same,growth inhibition,[11]; at 1.2 µM,-2%
same,growth inhibition,[11]; at 3.7 µM,7%
same,growth inhibition,[11]; at 11.0 µM,0%
same,growth inhibition,[11]; at 33.0 µM,5%
same,growth inhibition,[11]; at 100.0 µM,75% (active)
same,growth inhibition,[12]; at 1.2 µM,-1%
same,growth inhibition,[12]; at 3.7 µM,-2%
same,growth inhibition,[12]; at 11.0 µM,-2%
same,growth inhibition,[12]; at 33.0 µM,11%
same,growth inhibition,[12]; at 100.0 µM,87% (active)
same,growth inhibition,[13]; at 1.2 µM,-1%
same,growth inhibition,[13]; at 3.7 µM,0%
same,growth inhibition,[13]; at 11.0 µM,3%
same,growth inhibition,[13]; at 33.0 µM,43%
same,growth inhibition,[13]; at 100.0 µM,92% (active)
same,growth inhibition,[14]; [16],-3%
same,growth inhibition,[14]; [17],26%
same,growth inhibition,[14]; at 50.0 µM,88.9% (active)
same,growth inhibition,[15]; at 1.2 µM,0%
same,growth inhibition,[15]; at 3.7 µM,2%
same,growth inhibition,[15]; at 11.0 µM,9%
same,growth inhibition,[15]; at 33.0 µM,68%
same,growth inhibition,[15]; at 100.0 µM,96% (active)
